# ± gives the standard deviation of the averaged measurements.
# Legend:
# Experiment in all cases: promoter activity interaction Z-score (Lux/OD deviation from empty-vector control); higher = stronger promoter induction by the compound
# [1] = system: E. coli BW25113 acrABp lux reporter
# Outline: (§1)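 E. coli BW25113, as wild type or one of three single-gene deletion strains, carried low-copy luxCDABE promoter reporters and grew in 40 µl LB Lennox in 384-well plates at 37°C, with OD600 and luminescence read every 30 min for 12 h. Each compound was run at four 1:2 dilutions in biological duplicates, integration spanned 0–8 h for wild type and 1–9 h for deletion strains, and wells under 10% of the median growth value were dropped. The score is the Z-transformed residual of growth-normalised luminescence fitted against a control.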
# [2] = system: E. coli BW25113 micFp lux reporter
# Outline: as §1
# [3] = system: E. coli BW25113 ompFp lux reporter
# Outline: as §1
# [4] = system: E. coli BW25113 robp lux reporter
# Outline: as §1
# [5] = system: E. coli BW25113 soxSp lux reporter
# Outline: as §1
# [6] = system: E. coli BW25113 tolCp lux reporter
# Outline: as §1
# [7] = 21 µg/ml, genetic background: wild type
# [8] = 21 µg/ml, genetic background: ΔmarA
# [9] = 21 µg/ml, genetic background: Δrob
# [10] = 21 µg/ml, genetic background: ΔsoxS
# [11] = 42 µg/ml, genetic background: wild type
# [12] = 42 µg/ml, genetic background: ΔmarA
# [13] = 42 µg/ml, genetic background: Δrob
# [14] = 42 µg/ml, genetic background: ΔsoxS
# [15] = 84.1 µg/ml, genetic background: wild type
# [16] = 84.1 µg/ml, genetic background: ΔmarA
# [17] = 84.1 µg/ml, genetic background: Δrob
# [18] = 84.1 µg/ml, genetic background: ΔsoxS
# [19] = 168.2 µg/ml, genetic background: wild type
# [20] = 168.2 µg/ml, genetic background: ΔmarA
# [21] = 168.2 µg/ml, genetic background: Δrob
# [22] = 168.2 µg/ml, genetic background: ΔsoxS
smiles,measurement,setting,value
COc1ccc2cc3[n+](cc2c1OC)CCc1cc2c(cc1-3)OCO2 [Berberine],promoter activity interaction Z-score,[1]; [7],0.0236 ± 0.072
same,promoter activity interaction Z-score,[1]; [8],-0.475 ± 0.1
same,promoter activity interaction Z-score,[1]; [9],-0.306 ± 0.009
same,promoter activity interaction Z-score,[1]; [10],0.123 ± 0.39
same,promoter activity interaction Z-score,[1]; [11],-0.0191 ± 0.052
same,promoter activity interaction Z-score,[1]; [12],-0.27 ± 0.38
same,promoter activity interaction Z-score,[1]; [13],-0.196 ± 0.1
same,promoter activity interaction Z-score,[1]; [14],0.128 ± 0.55
same,promoter activity interaction Z-score,[1]; [15],-0.175 ± 0.13
same,promoter activity interaction Z-score,[1]; [16],-0.268 ± 0.47
same,promoter activity interaction Z-score,[1]; [17],-0.263 ± 0.31
same,promoter activity interaction Z-score,[1]; [18],0.253 ± 1.1
same,promoter activity interaction Z-score,[1]; [19],-0.0717 ± 0.13
same,promoter activity interaction Z-score,[1]; [20],-1.16 ± 0.13
same,promoter activity interaction Z-score,[1]; [21],-0.157 ± 0.19
same,promoter activity interaction Z-score,[1]; [22],0.745 ± 1.3
same,promoter activity interaction Z-score,[2]; [7],-0.242 ± 0.064
same,promoter activity interaction Z-score,[2]; [8],0.146 ± 0.14
same,promoter activity interaction Z-score,[2]; [9],-0.0671 ± 0.15
same,promoter activity interaction Z-score,[2]; [10],-0.125 ± 0.15
same,promoter activity interaction Z-score,[2]; [11],0.0805 ± 0.15
same,promoter activity interaction Z-score,[2]; [12],0.226 ± 0.014
same,promoter activity interaction Z-score,[2]; [13],0.0807 ± 0.046
same,promoter activity interaction Z-score,[2]; [14],0.68 ± 0.077
same,promoter activity interaction Z-score,[2]; [15],0.36 ± 0.12
same,promoter activity interaction Z-score,[2]; [16],0.426 ± 0.11
same,promoter activity interaction Z-score,[2]; [17],0.14 ± 0.12
same,promoter activity interaction Z-score,[2]; [18],0.7 ± 0.18
same,promoter activity interaction Z-score,[2]; [19],0.445 ± 0.051
same,promoter activity interaction Z-score,[2]; [20],0.425 ± 0.057
same,promoter activity interaction Z-score,[2]; [21],0.095 ± 0.17
same,promoter activity interaction Z-score,[2]; [22],2.075 ± 0.006
same,promoter activity interaction Z-score,[3]; [7],-0.331 ± 0.05
same,promoter activity interaction Z-score,[3]; [8],-0.189 ± 0.11
same,promoter activity interaction Z-score,[3]; [9],-0.392 ± 0.37
same,promoter activity interaction Z-score,[3]; [10],-0.128 ± 0.0057
same,promoter activity interaction Z-score,[3]; [11],-0.202 ± 0.02
same,promoter activity interaction Z-score,[3]; [12],-0.182 ± 0.032
same,promoter activity interaction Z-score,[3]; [13],0.159 ± 0.48
same,promoter activity interaction Z-score,[3]; [14],-0.184 ± 0.26
same,promoter activity interaction Z-score,[3]; [15],-0.592 ± 0.13
same,promoter activity interaction Z-score,[3]; [16],0.181 ± 0.27
same,promoter activity interaction Z-score,[3]; [17],-0.302 ± 0.21
same,promoter activity interaction Z-score,[3]; [18],0.222 ± 0.86
same,promoter activity interaction Z-score,[3]; [19],-0.265 ± 0.1
same,promoter activity interaction Z-score,[3]; [20],-0.655 ± 0.28
same,promoter activity interaction Z-score,[3]; [21],-0.0984 ± 0.32
same,promoter activity interaction Z-score,[3]; [22],0.615 ± 1.2
same,promoter activity interaction Z-score,[4]; [7],-0.384 ± 0.27
same,promoter activity interaction Z-score,[4]; [8],-0.668 ± 0.061
same,promoter activity interaction Z-score,[4]; [9],-0.229 ± 0.035
same,promoter activity interaction Z-score,[4]; [10],1.02 ± 0.67
same,promoter activity interaction Z-score,[4]; [11],-0.378 ± 0.14
same,promoter activity interaction Z-score,[4]; [12],-0.587 ± 0.51
same,promoter activity interaction Z-score,[4]; [13],-0.855 ± 0.25
same,promoter activity interaction Z-score,[4]; [14],-0.0756 ± 0.39
same,promoter activity interaction Z-score,[4]; [15],-0.935 ± 0.66
same,promoter activity interaction Z-score,[4]; [16],-0.613 ± 0.14
same,promoter activity interaction Z-score,[4]; [17],-0.951 ± 0.11
same,promoter activity interaction Z-score,[4]; [18],-0.288 ± 0.24
same,promoter activity interaction Z-score,[4]; [19],-0.906 ± 0.21
same,promoter activity interaction Z-score,[4]; [20],-1.18 ± 0.24
same,promoter activity interaction Z-score,[4]; [21],-0.88 ± 0.11
same,promoter activity interaction Z-score,[4]; [22],-0.247 ± 0.37
same,promoter activity interaction Z-score,[5]; [7],0.0121 ± 0.039
same,promoter activity interaction Z-score,[5]; [8],0.176 ± 0.081
same,promoter activity interaction Z-score,[5]; [9],0.152 ± 0.084
same,promoter activity interaction Z-score,[5]; [10],-0.0133 ± 0.085
same,promoter activity interaction Z-score,[5]; [11],0.0147 ± 0.0098
same,promoter activity interaction Z-score,[5]; [12],0.336 ± 0.2
same,promoter activity interaction Z-score,[5]; [13],0.0622 ± 0.0015
same,promoter activity interaction Z-score,[5]; [14],-0.227 ± 0.048
same,promoter activity interaction Z-score,[5]; [15],-0.148 ± 0.0029
same,promoter activity interaction Z-score,[5]; [16],0.232 ± 0.064
same,promoter activity interaction Z-score,[5]; [17],0.0295 ± 0.037
same,promoter activity interaction Z-score,[5]; [18],-0.359 ± 0.27
same,promoter activity interaction Z-score,[5]; [19],-0.174 ± 0.033
same,promoter activity interaction Z-score,[5]; [20],0.0364 ± 0.046
same,promoter activity interaction Z-score,[5]; [21],-0.0651 ± 0.054
same,promoter activity interaction Z-score,[5]; [22],-0.426 ± 0.38
same,promoter activity interaction Z-score,[6]; [7],0.227 ± 1.2
same,promoter activity interaction Z-score,[6]; [8],0.771 ± 0.18
same,promoter activity interaction Z-score,[6]; [9],-0.361 ± 0.45
same,promoter activity interaction Z-score,[6]; [10],0.909 ± 0.084
same,promoter activity interaction Z-score,[6]; [11],0.235 ± 0.016
same,promoter activity interaction Z-score,[6]; [12],1.1 ± 0.24
same,promoter activity interaction Z-score,[6]; [13],0.305 ± 0.6
same,promoter activity interaction Z-score,[6]; [14],0.638 ± 0.84
same,promoter activity interaction Z-score,[6]; [15],0.735 ± 0.75
same,promoter activity interaction Z-score,[6]; [16],0.534 ± 0.58
same,promoter activity interaction Z-score,[6]; [17],0.496 ± 0.28
same,promoter activity interaction Z-score,[6]; [18],-0.159 ± 0.1
same,promoter activity interaction Z-score,[6]; [19],0.2 ± 1.1
same,promoter activity interaction Z-score,[6]; [20],-0.272 ± 1.3
same,promoter activity interaction Z-score,[6]; [21],0.279 ± 0.36
same,promoter activity interaction Z-score,[6]; [22],1.31 ± 0.19

# Reference: the supplement of paper PMC12282887
